From the supplement of paper PMC8699584
“And” between values parts separate entries of the source, which are not always exact repeats. Equal values may be shown once. Where a name gives a salt, the structure may show the parent alone. ± gives the standard deviation of the averaged measurements.

Tested on: Molm13
Assay: cell viability relative to DMSO control (bortezomib = 0%); higher = less growth inhibition
Conditions: 10 nM; 72 h
Outline: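 In duplicate runs, a library of 679 approved and investigational compounds in 384-well plates received acute myeloid leukemia cells at 1000 cells per well in 50 µL, with each compound at a single 10 nM dose for 72 h. CellTiter-Glo luminescence, read on an EnVision reader, served as the viability measure. Each plate was normalized by linear regression between DMSO-treated cells (100%) and positive-control-treated cells (0%).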

Row | Structure (SMILES) | cell viability
1 | CC#CC(=O)N1CCC[C@H]1c1nc(-c2ccc(C(=O)Nc3ccccn3)cc2)c2c(N)nccn12 [Acalabrutinib] | 111 ± 8.4%
2 | O=C1NC(=O)/C(=C/c2ccc3c(c2)OC(F)(F)O3)S1 | 102 ± 18%
3 | Nc1cccc(-c2cc3c(Oc4cccc(O)c4)ncnc3[nH]2)c1 | 101 ± 14%
4 | Cc1cccc(CC(=O)N2CCc3c2ccc(-c2cn(C)c4ncnc(N)c24)c3F)n1 | 114 ± 3.6%
5 | Cc1nc(-c2cn3c(n2)-c2ccc(-c4cnn(C(C)(C)C(N)=O)c4)cc2OCC3)n(C(C)C)n1 | 94.6 ± 8.3%
6 | C[C@@]1(C(=O)Nc2ccc(F)nc2)CCCN1c1nc(Nc2cc(C3CC3)n[nH]2)c2cccn2n1 | 117 ± 2.5%
7 | O=C(Nc1cccnc1)c1cc(-c2ccnc(F)c2)ccc1OCc1ccccc1 | 101 ± 20%
8 | C=CC(=O)Nc1cc(Nc2nccc(-c3cn(C)c4ccccc34)n2)c(OC)cc1N(C)CCN(C)C | 107 ± 17%
9 | Cc1ccc(S(=O)(=O)/C=C/C#N)cc1 | 87.5 ± 24%
10 | N#Cc1c(NC(=O)c2cccc3ccccc23)sc2c1CCCC2 | 102 ± 21%
11 | Nc1ncnc2c1ncn2C1OC(COP(=O)(O)O)C(O)C1O (centres undefined) [Adenosine 5'-monophosphate monohydrate] | 102 ± 34%
12 | COc1cc(-c2cc(-c3cccc(O)c3)cnc2N)cc(OC)c1OC | 99.8 ± 14%
13 | N#Cc1c(Oc2ccc(F)c(NC(=O)Cc3cccc(C(F)(F)F)c3)c2)ccc2nc(NC(=O)C3CC3)sc12 | 105 ± 12%
14 | Oc1c2ccccc2c2c3c(cccc13)N=N2 | 114% and 102%
15 | CC(=O)c1cnc2ccc(-c3cc(Cl)c(O)c(Cl)c3)nc2c1N[C@H]1CC[C@H](CN(C)C)CC1 | 95.1 ± 17%
16 | CCCS(=O)(=O)Nc1ccc(F)c(C(=O)c2c[nH]c3ncc(Cl)cc23)c1F | 104 ± 8.2%
17 | CNC(=O)CN1CCC(Oc2cc3c(Nc4cccc(Cl)c4F)ncnc3cc2OC)CC1 [AZD8931 (Sapitinib)] | 104 ± 6.3%
18 | O=C(NCc1cccc(O)c1)Nc1nc(-c2ccncc2)cs1 | 88.6 ± 11%
19 | Cn1cc(-c2ccc3ncc(Cc4ccc5ncccc5c4)n3n2)cn1 | 100 ± 16%
20 | O=C(O)c1ccc(Nc2ncc3c(n2)-c2ccc(Cl)cc2C(c2c(F)cccc2F)=NC3)cc1 | 107 ± 1.3%

Row | Structure (SMILES) | cell viability
21 | C=C1C[C@@]2(O)O[C@@]3(C[C@H]2C(C)C)[C@@H](C)CC[C@@H]13 [Curcumol] | 99 ± 9.7%
22 | O=C1c2cccc(O)c2C(=O)c2c(O)cccc21 [Antrapurol] | 112 ± 7.6%
23 | CCCCCCCCCC(=O)CC(O)S(=O)(=O)O (centres undefined) [Sodium houttuyfonate] | 108 ± 1.5%
24 | COc1cc(Nc2ncc3c(n2)-c2ccc(Cl)cc2C(c2c(F)cccc2OC)=NC3)ccc1C(=O)O [MLN8237(Alisertib)] | 99.5 ± 6.3%
25 | CC(=O)Nc1cccc(-n2c(=O)n(C3CC3)c(=O)c3c(Nc4ccc(I)cc4F)n(C)c(=O)c(C)c32)c1 | 101 ± 25%
26 | CNc1nc(Nc2cnn([C@H]3CCN(C4COC4)C[C@@H]3F)c2Cl)ncc1C(F)(F)F | 99.6 ± 15%
27 | Cc1cc(NC(=O)c2cccc(NC(=O)/C=C/CN(C)C)c2)ccc1Nc1nccc(-c2cccnc2)n1 | 92 ± 6.9%
28 | CC(C)c1ccc2c(c1)CC[C@H]1[C@](C)(CN)CCC[C@]21C [Leelamine] | 96.7 ± 8.5%
29 | COC(=O)c1ccc2c(c1)NC(=O)/C2=C(\Nc1ccc(N(C)C(=O)CN2CCN(C)CC2)cc1)c1ccccc1 | 87.7 ± 22%
30 | CCN(CC)CCCCNc1ncc2cc(-c3cc(OC)cc(OC)c3)c(NC(=O)NC(C)(C)C)nc2n1 | 114% and 117%
31 | Cn1cc(C2=C(c3cccc(N)c3)C(=O)NC2=O)c2ccccc21 | 114.2 ± 0.55%
32 | COc1cc2ncnc(Nc3cccc(Cl)c3)c2cc1OC | 98.7 ± 14%
33 | FC(F)(F)c1ccc(CNc2ccc(Cc3c[nH]c4ncc(Cl)cc34)cn2)cn1 | 89.207 ± 0.064%
34 | Cc1c(C)c2c(c(C)c1O)CC[C@@](C)(CCC[C@H](C)CCC[C@H](C)CCCC(C)C)O2 [Vitamin E] | 93.3 ± 1.1%
35 | CCN1/C(=C/C(C)=O)Sc2ccc(OC)cc21 | 106 ± 11%
36 | CNC(=O)Nc1cc(Oc2cncc(C)c2)c(-c2ccc(OCC(C)(C)O)nc2)cn1 | 101.5 ± 0.58%
37 | CCN(CC)CC(=O)Nc1c(C)cccc1C [Lidocaine Hydrochloride hydrate] | 111 ± 18%
38 | Cc1ccc(C(=O)Nc2ccc(CN3CCN(C)CC3)c(C(F)(F)F)c2)cc1C#Cc1cnc2[nH]ncc2c1 [GZD824 Dimesylate] | 4.07 ± 5.9%
39 | N#C/C(=C(/N)Sc1ccc(N)cc1)c1ccccc1C(F)(F)F | 108 ± 28%
